Read-out in assay [1]: Interleukin 17F (IL17F), IL17F (gene 112744)
Kind of assay: BSK_BT_xIL17F: BioMAP Diversity Plus: BT Assay for Interleukin 17F (IL17F) Biomarker Activity (AID 2284243). To be noted: primary human B cells with PBMC. The procedure, abridged:
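Luminex readout of IL-17F secretion, 24 h; cells: human B cells with PBMC; positive-direction analysis, DMSO control.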

Read-out in assay [2]: Collagen IV, COL4A1 (gene 1282)
Kind of assay: BSK_MyoF_CollagenIV: BioMAP Diversity Plus: MyoF Assay for Collagen IV Biomarker Activity (AID 2284247). To be noted: primary human lung fibroblasts. Summed up: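 Activity is scored as a signal increase over DMSO in an ELISA for Collagen IV, measured on human lung fibroblasts at 24 h after chemical treatment. Cytotoxicity is checked in parallel cultures by sulforhodamine B total-protein staining.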

Read-out in assay [3]: Monokine induced gamma interferon (MIG), CXCL9 (gene 4283)
Put plainly: BSK_KF3CT_MIG: BioMAP Diversity Plus: KF3CT Assay for Monokine induced gamma interferon (MIG) Biomarker Activity (AID 2284248). To be noted: primary human keratinocytes with fibroblasts. Summed up: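 MIG in dosed human skin co-cultures was measured by ELISA at 24 h, relative to DMSO.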

Read-out in assay [4]: Collagen I, COL1A1 (gene 1277)
Kind of assay: BSK_hDFCGF_CollagenI: BioMAP Diversity Plus: hDFCGF Assay for Collagen I Biomarker Activity (AID 2284250). The settings on record: primary human foreskin fibroblasts. The procedure, abridged:
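Cells were primary human foreskin fibroblasts treated for 24 h. Collagen I levels were then determined by ELISA and compared against DMSO controls.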

Read-out in assay [5]: Interferon-inducible T-cell alpha chemoattractant (ITAC), CXCL11 (gene 6373)
Kind of assay: BSK_hDFCGF_ITAC: BioMAP Diversity Plus: hDFCGF Assay for Interferon-inducible T-cell alpha chemoattractant (ITAC) Biomarker Activity (AID 2284251). The settings on record: primary human foreskin fibroblasts. The procedure, abridged: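 ELISA readout of I-TAC after 24 h chemical exposure; human dermal foreskin fibroblast primary cells. Positive-direction fitting vs DMSO baseline. Parallel SRB total-protein staining (0.1% SRB after 10% TCA fixation, 560 nm) flags cytotoxicity.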

Read-out in assay [6]: Plasminogen activator inhibitor-1 (PAI1), SERPINE1 (gene 5054)
Put plainly: BSK_KF3CT_PAI1: BioMAP Diversity Plus: KF3CT Assay for Plasminogen activator inhibitor-1 (PAI1) Biomarker Activity (AID 2284252). To be noted: primary human keratinocytes with fibroblasts. The procedure, abridged: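 Signal is PAI-1 detected by ELISA in a human skin-derived keratinocyte/fibroblast co-culture, 24 h after dosing; DMSO served as negative control and baseline.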

Read-out in assay [7]: Interleukin-8 (IL8), CXCL8 (gene 3576)
Kind of assay: BSK_KF3CT_IL8: BioMAP Diversity Plus: KF3CT Assay for Interleukin-8 (IL8) Biomarker Activity (AID 2284254). To be noted: primary human keratinocytes with fibroblasts. The procedure, abridged:
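Using parallel SRB-stained cultures to flag overt toxicity, the study quantified IL-8 by ELISA in human keratinocyte–foreskin fibroblast co-cultures 24 h after dosing, with DMSO as negative control and baseline.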

Read-out in assay [8]: Vascular cell adhesion molecule 1 (VCAM1), VCAM1 (gene 7412)
Kind of assay: BSK_BF4T_VCAM1: BioMAP Diversity Plus: BF4T Assay for Vascular cell adhesion molecule 1 (VCAM1) Biomarker Activity (AID 2284249). The settings on record: primary human bronchial epithelial cells with fibroblasts. The procedure, abridged: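 Human bronchial epithelial cell and dermal fibroblast co-culture exposed 24 h. VCAM-1 measured by ELISA; parallel SRB total-protein staining for cytotoxicity. Fitted in positive direction relative to DMSO.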

Read-out in assay [9]: Monocyte Chemoattractant Protein-1 (MCP1), CCL2 (gene 6347)
Kind of assay: BSK_IMphg_MCP1: BioMAP Diversity Plus: IMphg Assay for Monocyte Chemoattractant Protein-1 (MCP1) Biomarker Activity (AID 2284253). To be noted: primary human endothelial cells with macrophages. Summed up: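 Human venular endothelial cells co-cultured with macrophages; MCP-1 measured by ELISA 24 hours post-dose and fitted against DMSO. Cytotoxicity monitored by SRB total-protein staining in parallel cultures.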

Read-out in assay [10]: Macrophage Inflammatory Protein-1 Alpha (MIP1a), CCL3 (gene 6348)
Kind of assay: BSK_IMphg_MIP1a: BioMAP Diversity Plus: IMphg Assay for Macrophage Inflammatory Protein-1 Alpha (MIP1a) Biomarker Activity (AID 2284255). The settings on record: primary human endothelial cells with macrophages. The procedure, abridged:
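Co-culture of human venular endothelial cells and macrophages exposed to compounds for 24 h; MIP-1a measured by ELISA relative to DMSO. Cytotoxicity assessed in parallel cultures by sulforhodamine B total-protein staining at 560 nm.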

Some structures have more than one record in an assay (separate samples or runs), and their calls can disagree. The source made the active and inactive calls. How the source made its calls: active means hit-call score of the fitted dose curve at least 0.9, where 1 is the maximum; inactive means score below 0.9.

Consider `CC1(C)Cc2cccc(O)c2O1`, for which the outcome in assay [1] and in [2] was inactive.

Take `O=Cc1cccc(Oc2ccccc2)c1`: the result in assay [1] and in assay [2] was inactive.

On to `CC(=O)OC(c1ccccc1)C(Cl)(Cl)Cl` (stereo unspecified), for which the outcome in assay [3], in assay [4], in [5], in assay [6] and in [7] was inactive.

With `COP(=S)(OC)Oc1ccc(S(=O)(=O)N(C)C)cc1`, the outcome in assay [1] and in assay [2] was inactive.

Broadly, the AC50 is the concentration giving half of the maximal activity seen. On to `Oc1c(I)cc(I)cc1I`, for which, in assay [1], the result was inactive. Further, in [2], the AC50 was 4.34 µM (active).

`Nc1ncc([N+](=O)[O-])s1`: the result in [1] and in assay [2] was inactive.

Turning to `COP(=S)(OC)Oc1c(Cl)cc(C)cc1Cl`, the result in assay [1] and in [2] was inactive.

For `ClC1=C(Cl)[C@]2(Cl)[C@H]3[C@H]([C@H]4C=C[C@H]3C4)[C@@]1(Cl)C2(Cl)Cl`, in assay [1], the AC50 is 27 µM (active). In addition, the result in assay [2] was inactive.

Consider `CCCCCCCCC(=O)NCc1ccc(O)c(OC)c1`, for which the result in assay [1] and in assay [2] was inactive.

For the molecule `BrCCBr`, the result in assay [1] and in [2] was inactive.

With `COC[C@H](C)N(C(=O)CCl)c1c(C)csc1C`, the outcome in assay [1] and in assay [2] was inactive.

For the molecule `O=C(O)C(F)(F)C(F)(F)C(F)(F)C(F)(F)C(F)(F)C(F)(F)F`, the outcome in assay [1], in assay [2], in [3], in [8], in [4] and in assay [5] was inactive. The result in assay [6], in assay [9], in assay [7] and in assay [10] was inactive.

Consider `CCOP(=S)(OCC)SCCS(=O)(=O)CC`, for which the result in [1] and in assay [2] was inactive.

With `Nc1cccc2ccccc12`, the result in assay [1] and in [2] was inactive.

`NC(=S)Nc1ccccc1`: the outcome in assay [1] and in assay [2] was inactive.

As for `CC(=O)C(Cl)C(=O)N(C)C` (stereo unspecified), the AC50 in assay [1] is 28.8 µM (active). Besides, in assay [2], the result was inactive.

Consider `COC(=O)c1sccc1S(=O)(=O)NC(=O)Nc1nc(C)nc(OC)n1`, for which the result in assay [1] and in assay [2] was inactive.

Turning to `Oc1ccc(-c2ccccc2)cc1`, the result in [1] and in assay [2] was inactive.

Consider `COC(=O)Cc1ccccc1`, for which the result in assay [3], in assay [4], in [5], in assay [6] and in [7] was inactive.

On to `CCSC(C)CC1CC(=O)C(C(CC)=NOC/C=C/Cl)=C(O)C1` (stereo unspecified), for which the result in assay [1] and in assay [2] was inactive.

With `CCOC(=O)/C=C(C)/C=C/C[C@@H](C)CCCC(C)C`, the AC50 is 25.6 µM (active) in assay [1] and 7.11 µM (active) in assay [2].

In the case of `O=C(O)CCC(F)(C(F)(F)F)C(F)(F)F`, the result in assay [1], in [2], in [3], in [8], in assay [4] and in [5] was inactive. The result in assay [6], in assay [9], in [7] and in assay [10] was inactive. Moreover, in [5], the AC50 was 5.95 µM (active).

On to `COc1cc(OC)nc(NC(=O)NS(=O)(=O)c2ncccc2C(=O)N(C)C)n1`, for which the outcome in assay [1] and in assay [2] was inactive.

`OCc1ccco1`: in assay [1], the AC50 was 9.51 µM (active). In addition, the outcome in [2] was inactive.

For the origin of these results see PubChem BioAssay (EPA / NIEHS).
